Source: PubChem BioAssay
Pf growth 96h: P. falciparum growth inhibition at 96 hours | P. falciparum luciferase reporter growth, 96 h | Potency, µM (series often up to 28.7 µM), inactives show at the top dose activity change, negative = inhibition, actives largely listed as inhibitors | 320,000 compounds, 6.9% hits; also: potency is read from the fitted curve at half-maximal effect; % is scaled to controls: 0 for no effect and ±100 for the full control effect
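Delayed-death screen, second-generation endpoint: infected erythrocytes, 2% hematocrit, 0.05% parasitemia final; 96 hours at 37 C, 5% CO2; luciferase detection reagent; luminescence decrease equals reduced growth.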
LASV entry inh: blocks Lassa virus binding to or entry into cells; Lassa virus pseudotype entry inhibition, cell reporter; Potency, µM (top dose mostly 37.9 µM), for the others: at the top dose activity change, negative = inhibition, actives largely listed as inhibitors; 300,000 compounds, 1.2% hits; AID 540256; calls by dose curve; tested in HEK293 cells; also: potency is read from the fitted curve at half-maximal effect; % is scaled to controls: 0 for no effect and ±100 for the full control effect; nearly all actives have a fitted effect of over 50% in size
HCV inhibitor: HCV inhibition; Huh7.5.1 HCVcc-Cre infection, luciferase reporter, 44 h; Potency, µM (series often up to 41.8 µM), inactives show at the top dose activity change, negative = inhibition, most hits filed as inhibitors; 340,000 compounds, 3.4% hits; also: potency is read from the fitted curve at half-maximal effect; % is scaled to controls: 0 for no effect and ±100 for the full control effect
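HCVcc-Cre virus at an moi near 0.5 was added right after compound to cells cultured 4 h from seeding (1,000 cells/well). Luciferase activity was determined 44 h later, 15 min after substrate addition at RT.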
HCMV antiviral: human cytomegalovirus inhibition. HFF cells, HCMV-luciferase reporter, 72 h; stronger effect = lower value. activity change, negative = inhibition, % at 57.5 µM. 410,000 compounds, 4.5% hits. AID 1259415; in the data active = activity change below about -60%; inconclusive = no clear call, values can overlap the other calls; inactive = above about -39%; also: % is scaled to controls: 0 for no effect and ±100 for the full control effect
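HFF cells seeded 16 h at 37C, treated with compounds, infected with luciferase-reporter HCMV at MOI 1 PFU/cell; luciferase read at 72 h post infection, normalized to buffer-only and Salinomycin controls.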
MARV entry inh: blocks Marburg virus binding to or entry into cells | Marburg virus pseudotyped entry inhibition, cell reporter | Potency, µM (doses to about 37.8 µM), inactives show at the highest dose activity change, negative = inhibition, most hits filed as inhibitors | 300,000 compounds, 1.8% hits | AID 540276; calls by dose curve; tested in HEK293 cells; also: potency is read from the fitted curve at half-maximal effect; % is scaled to controls: 0 for no effect and ±100 for the full control effect
Pf growth 48h: P. falciparum growth inhibition at 48 hours (one generation) | P. falciparum luciferase growth in erythrocytes, 48 h | Potency, µM (doses to about 28.7 µM), without a hit: at the top dose activity change, negative = inhibition, usual class: inhibitors | 310,000 compounds, 5.9% hits; also: potency is read from the fitted curve at half-maximal effect; % is scaled to controls: 0 for no effect and ±100 for the full control effect
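Luciferase-expressing parasites in RBCs, 2% Hct / 0.1% parasitemia final; RPMI 1640 + 0.5% Albumax; 37 C, 5% CO2, one generation; luminescence read-out, lower signal = inhibition.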
HCV inh confirm: HCV inhibition, cherry-pick confirmation; shares compounds with HCV inhibitor; AID 720575; HCVcc-Cre infectious virus cell assay, luciferase, inhibition; Potency, µM (highest dose often 41.8 µM), without a hit: at the highest dose activity, negative = inhibition, hits mostly inhibitors; 640 compounds, 78% hits; also: potency is read from the fitted curve at half-maximal effect; nearly all actives have a fitted effect of over 80% in size
HCV host tox: toxic to HCV host cells, flagging false HCV inhibitors; shares compounds with HCV inhibitor; HCV host cell line cytotoxicity counterscreen; Potency, µM (top dose mostly 41.8 µM), for the others: at the highest dose activity change, negative = cytotoxicity, actives largely listed as inhibitors; 640 compounds, 22% hits;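 also: potency is read from the fitted curve at half-maximal effect; 44 h compound exposure; % is scaled to controls: 0 for no effect and ±100 for the full control effect; nearly all actives have a fitted effect of over 55% in size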
* = called active by the depositor; ? = inconclusive; nt = not tested or not shown; [ ] = another dose, or the depositor's remark. Sampled rows, rich in hits. Any-hit rate of the full collection: about 14%. Unless noted, calls follow the shape of the dose curve; as a rule, active = well fitted curve in the direction sought with a large enough effect; inconclusive = small, poorly fitted or top-dose-only effect, or another doubt; inactive = no such curve, though single readings can be large; an effect the other way counts as inactive or inconclusive.

SMILES | Pf growth 96h | LASV entry inh | HCV inhibitor | HCMV antiviral | MARV entry inh | Pf growth 48h | HCV inh confirm | HCV host tox
O=C(C[C@H]1CC[C@@H]2[C@H](COC[C@H](O)CN2Cc2cccc(F)c2)O1)NCc1cccc(F)c1 | nt | nt | nt | 9.3 | nt | nt | nt | nt
COc1ccc(C(C)=O)cc1COc1cccnc1[N+](=O)[O-] | 1.2% | -15.7% | ? | 6.2 | ? | -4.7% | nt | nt
Cc1nc2nc(SCC(=O)NCCCN3CCCCC3)nn2c(C)c1Cc1ccccc1 | -17.9% | 1.2%[46.1 µM] | ? | -37.5 | ? | ? | nt | nt
Cc1[nH]nc2c1-c1nc3ccccc3nc1C(C)(C)C2 | 4.2% | ? | 5.62µM* | -74.3* | ? | nt | 7.91µM* | ?
CCN(CC)C(=O)CSc1nc2cc3c(cc2c(=O)n1Cc1ccc(OC)cc1)OCO3 | 26.6% | ? | ? | ? | -9.0%[46.1 µM] | ? | 5.6µM* | 12.4%
COc1ccc(N/N=C(/N=Nc2nc(C)cc(=O)[nH]2)c2ccccc2)cc1 | nt | 5.01µM* | 4.47µM* | -88.8* | 4.47µM* | 1.65µM* | 7.91µM* | 11.2µM*
O=C(COC(=O)C1=COCCO1)NCc1ccc(F)cc1 | 36.7% | nt | 4.2% | 36.6 | nt | ? | nt | nt
Nc1ccc2c(c1)C(=O)c1cc(Cl)c(Cl)cc1-2 | nt | -1.4%[46.1 µM] | 19.4% | -2.2 | 10.7%[46.1 µM] | nt | nt | nt
CCOC(=O)Cc1csc(NC(=O)CCC(=O)O)n1 | -0.9% | 21.6%[46.1 µM] | 14.5% | 4.5 | 4.7%[46.1 µM] | -13.9% | nt | nt
Cc1ccc(-n2c(=O)c3c4c(sc3n(Cc3cc(=O)n5cc(Cl)ccc5n3)c2=O)CCC4)cc1C | nt | 11.3%[46.1 µM] | nt | 13.4 | -16.4%[46.1 µM] | nt | nt | nt
CCC(=O)Nc1cccc(C2=NOC3(C2)C[C@@H](C(N)=O)N(C(=O)C(c2ccccc2)c2ccccc2)C3)c1 (stereo not given in full) | ? | nt | ? | 15.1 | nt | 25.0% | nt | nt
O=C(Nc1ccc(Cl)c(Cl)c1)Nc1nnc(CC2=CCCCC2)s1 | ? | nt | 2.82µM* | ? | nt | ? | 7.05µM* | 7.91µM*
Cc1cnc(NC(=O)CCCc2nc3ccccc3s2)s1 | 34.8% | ? | 2.82µM* | -101.1* | ? | -12.8% | 15.8µM* | -34.7%
Cc1cc(S(=O)(=O)N2CCCC2)ccc1OCC(=O)NCc1ccco1 | nt | 4.4% | 8.0% | 15.9 | 1.0% | -18.8% | nt | nt
Cc1ccc(C)c2nc(SCC(=O)N3CCCc4ccccc43)c(C#N)cc12 | ? | -19.1% | 6.31µM* | 12.2 | -26.1% | 2.6% | 7.05µM* | 14.6%
COC(=O)c1c(N)n(-c2cc(Cl)cc(Cl)c2)c2nc3ccccc3nc12 | nt | 20.2%[46.1 µM] | nt | -6.7 | -5.9%[46.1 µM] | nt | nt | nt
CCOc1ccc2nc(NC(=O)c3cc(=O)c4cc(C)cc(C)c4o3)sc2c1 | nt | 14.6%[46.1 µM] | nt | 0.4 | -6.0%[46.1 µM] | nt | nt | nt
C#CCN1C=CC(=O)[C@@H](OC(=O)Nc2ccc(Cl)cc2)[C@H]1c1ccccc1Br | nt | nt | 8.91µM* | 25.1 | nt | nt | ? | 0.6%
C=CCC[C@H](Cc1ccc(F)cc1)C(=O)OC[C@H](Cc1c[nH]c2ccccc12)NC(=O)[C@@H](CC=C)CC(=O)NCCO | nt | nt | 7.6% | 7.1 | nt | nt | nt | nt
CCCCCNc1nc2sc3c(c2c(=O)n1-c1cccc(Cl)c1)CCN(C)C3 | 0.165µM* | -2.1% | 1µM* | ? | ? | 1.47µM* | 2.23µM* | 21.7%
Cc1ccc(C(=O)OCC(=O)c2cc(C)n(CC3CCCO3)c2C)cc1 (stereo not given) | 102.7% | -10.1% | ? | 10.0 | ? | 103.3% | nt | nt
CC(=O)c1sc(NC(=O)CCS(=O)(=O)c2ccc(C)cc2)nc1C | 22.0% | -25.2% | 2.82µM* | 3.9 | ? | ? | ? | ?
O=C(COc1ccccc1)NNc1c2ccccc2nc2ccccc12 | -12.4% | ? | 1µM* | -92.3* | 11.2µM* | 5.22µM* | 1.58µM* | -94.4%
CCCCNC(=O)C(CC)Sc1nc2ccccc2c(=O)n1CCc1ccc(OC)c(OC)c1 (stereo not given) | nt | ? | nt | -2.2 | nt | nt | nt | nt
Cc1cc(C)nc(/N=C(\N)Nc2ccc(CC(=O)OC(C)C)cc2)n1 | ? | 6.9%[46.1 µM] | 3.55µM* | -30.2 | ? | 2.4% | 2.8µM* | -93.3%
CCN(CC)C(=O)c1ccc2c(=O)n(Cc3ccc4c(c3)OCO4)c(=S)[nH]c2c1 | 11.8% | nt | -12.6% | -24.9 | nt | ? | nt | nt
COc1ccc(-c2noc(CSCC(=O)Nc3cccc(C(F)(F)F)c3)n2)cc1OC | nt | -9.1%[46.1 µM] | nt | -4.5 | nt | nt | nt | nt
CC(=O)c1ccc(OCC(=O)OCC(=O)NCc2ccco2)cc1 | -9.2% | nt | 10.4% | 15.0 | nt | -20.1% | nt | nt
Cc1nc2ccccc2c2oc(C(=O)NCCCN3CCCC(C)C3)cc12 (stereo not given) | -0.7% | nt | ? | -18.2 | nt | ? | nt | nt
